Only some compounds are listed: those with a hit (about 4.2% of all), similar ones and a draw of the others.
TIM10 inh: TIM10 yeast growth inhibition; S. cerevisiae TIM10 strain growth, BacTiter-Glo luminescence, 24 h; inhibition, % at 10 µM; 330,000 tested, 1.4% active; AID 463195;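 active = inhibition of 40% or more at the single tested concentration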;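 also: wild-type TIM10 isogenic control strain grown at permissive 25 °C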
NLRP3 yeast inh: inhibitors of NALP3 inflammasome in yeast. Yeast reconstituted NLRP3/ASC/caspase-1, beta-gal luminescence, 24 h. inhibition, % at 10 µM. 330,000 tested, 0.39% active. AID 2825;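 active = inhibition of 50% or more; inactive = inhibition below 50%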;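 also: plate controls were induced DMSO wells for no effect and uninduced yeast grown without galactose for full effect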
V-ATPase pH: alters yeast V-ATPase proton transport. S. cerevisiae, pHLuorin cytosolic pH fluorescence. response, % at 10 µM. 350,000 tested, 0.37% active. AID 504577; in the data active = response mostly above about 7.3%, no sharp cut-off; inactive = mostly below about 5.4%; also: actives read high
tim23-1 inh: growth inhibitors of tim23-1 mutant yeast. 330,000 tested, 1.3% active. AID 463212. inhibition, % at 20 µM. S. cerevisiae tim23-1 growth, BacTiter-Glo luminescence, 24 h;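 active = growth inhibition of the mutant yeast at or above 50%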;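 also: temperature-sensitive mutant grown at 25 °C; plate controls were DMSO-treated mutant yeast for no effect and medium wells lacking yeast for full effect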
NALP1 yeast inh: NALP1 inhibition | 280,000 tested, 0.61% active | AID 2071 | inhibition, % at 10 µM | S. cerevisiae NALP1/ASC/caspase-1 growth, X-gal OD620, 72 h; in the data active = inhibition mostly above about 24%, no sharp cut-off; inactive = mostly below about 32%
tim10-1 inh: inhibits growth of tim10-1 mutant yeast. S. cerevisiae tim10-1 ts strain growth, BacTiter-Glo, 24 h. inhibition, % at 20 µM. 330,000 tested, 2.2% active. AID 463190;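 active = inhibition of at least 40%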;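 also: mutant grown at 25 °C; 0% = DMSO wells with yeast and 100% = wells holding no yeast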
tim10-1 confirm: confirmation of tim10-1 mutant yeast growth inhibitors. shares compounds with tim10-1 inh. S. cerevisiae tim10-1 ts strain growth, BacTiter-Glo, 24 h. inhibition, % at 20 µM. 7,400 tested, 56% active;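 active = inhibition of yeast growth at or above a set limit in either of two repeat tests at 20 µM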;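 also: tim10-1 mutant grown at permissive 25 °C to find synthetic lethal compounds; 0% = DMSO yeast wells and 100% = medium wells without yeast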
TIM10 conf: confirmation of TIM10 yeast growth inhibitors; shares compounds with TIM10 inh; S. cerevisiae tim10 strain growth, BacTiter-Glo luminescence, 24 h; inhibition, % at 10 µM; 4,600 tested, 63% active; AID 463215;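 active = inhibition of yeast growth at or above a set limit in either of two replicates at 10 µM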;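 also: this counterscreen used the strain with wild-type TIM10; 0% = yeast with DMSO and 100% = medium wells lacking yeast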
tim23-1 conf: tim23-1 yeast growth inhibition, confirmed; shares compounds with tim23-1 inh; S. cerevisiae tim23-1 growth, BacTiter-Glo luminescence, 24 h; inhibition, % at 20 µM; 4,400 tested, 83% active; AID 463218;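 active = inhibition above about 39% in either of two replicate wells at 20 µM, limit read from the data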;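 also: temperature-sensitive tim23-1 mutant grown at 25 °C; 0% = DMSO wells with yeast and 100% = medium wells without yeast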
Starred values were filed as active, the others as inactive.

For NNc1nc(-c2ccccc2Cl)nc2sc3c(c12)CCCC3 the results were TIM10 inh 30, NLRP3 yeast inh 13, V-ATPase pH -2, tim23-1 inh 63*, NALP1 yeast inh 35, tim10-1 inh 58*, tim10-1 confirm 20 and tim23-1 conf 55*.
For COc1ccc(CNC(=S)Nc2ccc(OC)cc2)cc1 the results were TIM10 inh 5, NLRP3 yeast inh 5, V-ATPase pH -3, tim23-1 inh 5, NALP1 yeast inh 29 and tim10-1 inh 8.
`Oc1ccccc1CNc1cnc2ccccc2c1` gave TIM10 inh 9, NLRP3 yeast inh -6, V-ATPase pH -3, tim23-1 inh 10, NALP1 yeast inh 1 and tim10-1 inh 13.
COc1ccc2oc(/C=C/N(C)C)c(C(=O)c3ccc(Cl)cc3)c2c1 was read as TIM10 inh 29, NLRP3 yeast inh 20, V-ATPase pH 1, tim23-1 inh 50*, NALP1 yeast inh 15, tim10-1 inh 45*, tim10-1 confirm 21 and tim23-1 conf 51*.
O=C(/C=C/c1ccccc1[N+](=O)[O-])c1ccccc1Br was read as TIM10 inh 64*, NLRP3 yeast inh 42, V-ATPase pH 2, tim23-1 inh 80*, NALP1 yeast inh 3, tim10-1 inh 63*, tim10-1 confirm 73*, TIM10 conf 70* and tim23-1 conf 79*.
CC(=O)Oc1c(-c2ccco2)oc2ccccc2c1=O was read as TIM10 inh 62*, NLRP3 yeast inh 46, V-ATPase pH -5, tim23-1 inh 48, NALP1 yeast inh 8, tim10-1 inh 53*, tim10-1 confirm 49* and TIM10 conf 61*.
Screening CCCCOc1ccc(C(=O)CCN2CCCCC2)cc1 returned TIM10 inh 4, NLRP3 yeast inh 37, V-ATPase pH 1, tim23-1 inh 50*, NALP1 yeast inh 46*, tim10-1 inh 47*, tim10-1 confirm 17 and tim23-1 conf 66*.
Cc1ccc(C(C)C)cc1NC(=O)Nc1ccc([N+](=O)[O-])cc1 was read as TIM10 inh 69*, NLRP3 yeast inh 45, V-ATPase pH -5, tim23-1 inh 75*, NALP1 yeast inh 34, tim10-1 inh 76*, tim10-1 confirm 79*, TIM10 conf 67* and tim23-1 conf 83*.
`CC(=O)c1c(C)[nH]c(C(=O)OCC(=O)NC(C)c2ccccc2)c1C` (centres undefined) gave V-ATPase pH 0.
`CC1=CC(C)(C)Nc2ccc(OC(=O)CN3C(=O)c4cccc5cccc(c45)C3=O)cc21` gave V-ATPase pH -6 and NALP1 yeast inh 23.
Screening O=[N+]([O-])c1c(C(Cl)Cl)nn(-c2ccc(Cl)cc2)c1N1CCCCC1 returned TIM10 inh 56*, NLRP3 yeast inh 8, V-ATPase pH -6, tim23-1 inh 64*, NALP1 yeast inh 23, tim10-1 inh 44*, tim10-1 confirm 62*, TIM10 conf 41* and tim23-1 conf 67*.
Screening COc1ccc(CC(=O)NC(=S)Nc2cccc(C)c2)cc1 returned TIM10 inh 47*, NLRP3 yeast inh 30, V-ATPase pH 1, tim23-1 inh 62*, tim10-1 inh 46*, tim10-1 confirm 29*, TIM10 conf 36* and tim23-1 conf 46*.
`COc1ccc(C(=O)NC2CC2)cc1OC1CCN(Cc2cc(C)c(C)cc2C)CC1` gave TIM10 inh 3, NLRP3 yeast inh 14, V-ATPase pH -2, tim23-1 inh 16, NALP1 yeast inh 10 and tim10-1 inh 13.
Screening COc1ccccc1NC(=O)c1ccc([N+](=O)[O-])o1 returned TIM10 inh 47*, NLRP3 yeast inh 18, V-ATPase pH -2, tim23-1 inh 79*, tim10-1 inh 66*, tim10-1 confirm 56*, TIM10 conf 46* and tim23-1 conf 72*.
Clc1ccc(-c2cccs2)nn1 was read as TIM10 inh -20, NLRP3 yeast inh 10, V-ATPase pH 7, tim23-1 inh 24, NALP1 yeast inh -11 and tim10-1 inh -12.
`CCSc1ncc(/C=N/Nc2ccc(Cl)cc2)n1C` gave TIM10 inh -29, NLRP3 yeast inh 35, V-ATPase pH 0, tim23-1 inh 70*, NALP1 yeast inh 27, tim10-1 inh 46*, tim10-1 confirm 6 and tim23-1 conf 63*.
`CC(C)(C)c1ccc(/C=C(\C#N)C(=O)NC2CC2)cc1` gave TIM10 inh 58*, NLRP3 yeast inh 35, V-ATPase pH -2, tim23-1 inh 85*, tim10-1 inh 51*, tim10-1 confirm 78*, TIM10 conf 65* and tim23-1 conf 51*.
For CCN1C(=O)[C@H]2[C@@H](c3ccc(C(F)(F)F)cc3)N[C@]3(CCCN(Cc4cccn4C)C3=O)[C@H]2C1=O the results were V-ATPase pH 0.
Screening Cc1ccc(OCCNC(=O)c2ccccc2SCC(=O)N2CCCC2)cc1 returned TIM10 inh -4, NLRP3 yeast inh 6, V-ATPase pH 2, tim23-1 inh -14 and tim10-1 inh -3.
`O=c1c2c(-c3cccs3)csc2ncn1-c1ccc(Br)cc1` gave TIM10 inh 17, NLRP3 yeast inh 18, V-ATPase pH 4, tim23-1 inh 59*, NALP1 yeast inh -3, tim10-1 inh 42*, tim10-1 confirm 35* and tim23-1 conf 48*.
`C[C@@H](CSc1ccccc1)CN1CC[C@H](O)CCC1=O` gave TIM10 inh -3, NLRP3 yeast inh -1, V-ATPase pH 0, tim23-1 inh 4, NALP1 yeast inh 16 and tim10-1 inh -2.
COc1ccccc1NC(=O)c1cc(S(=O)(=O)N2CCCC2)cn1C was read as TIM10 inh -4, NLRP3 yeast inh 9, V-ATPase pH -2, tim23-1 inh -2, NALP1 yeast inh 13 and tim10-1 inh -10.
